Records with an inconclusive call do not appear. Active and inactive are the calls of the source. Unless noted, the call rests on the fitted dose curve; in most records, active means well fitted curve in the direction sought with a large enough effect; inconclusive means small, poorly fitted or top-dose-only effect, or another doubt; inactive means no such curve, though single readings can be large; an effect the other way counts as inactive or inconclusive.
Target: Tumor necrosis factor (Homo sapiens) (UniProt P01375)
Sequence (P01375 whole entry, looked up): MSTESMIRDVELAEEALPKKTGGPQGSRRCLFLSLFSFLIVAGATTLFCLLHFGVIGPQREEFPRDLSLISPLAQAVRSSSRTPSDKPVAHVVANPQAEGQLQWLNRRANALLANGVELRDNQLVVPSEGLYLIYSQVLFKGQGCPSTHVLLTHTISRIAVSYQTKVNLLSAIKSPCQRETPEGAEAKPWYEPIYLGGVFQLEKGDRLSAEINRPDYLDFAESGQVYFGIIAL
Assay: qHTS assay to identify small molecules that stimulate Tumor Necrosis Factor-alpha (TNF-alpha) secretion (AID 651757; active means well fitted curve in the direction sought with a large enough effect in the signal ratio; the % refers to the signal ratio)
Conditions: Human cells, HTRF 665/615 ratio; series mostly up to 92.2 µM
How it was run: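 THP-1 cells, 3000/well; compound 17 hrs, 37 C; add cryptate/XL665 anti-TNF-alpha antibody pair; 3 hr RT; TR-FRET (HTRF) read of secreted TNF-alpha. Quantitative HTS format.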

| SMILES | Potency |
| --- | --- |
| ClC1=C(Cl)C2(Cl)C3C(Cl)C(Cl)CC3C1(Cl)C2(Cl)Cl (configuration not stated) | inactive |
| O=[N+]([O-])C(Br)Br | inactive |
| [Cd+2].[Cl-].[Cl-] | inactive |

Target: Nuclear receptor ROR-gamma (Homo sapiens) (UniProt P51449)
Sequence (P51449 whole entry, looked up): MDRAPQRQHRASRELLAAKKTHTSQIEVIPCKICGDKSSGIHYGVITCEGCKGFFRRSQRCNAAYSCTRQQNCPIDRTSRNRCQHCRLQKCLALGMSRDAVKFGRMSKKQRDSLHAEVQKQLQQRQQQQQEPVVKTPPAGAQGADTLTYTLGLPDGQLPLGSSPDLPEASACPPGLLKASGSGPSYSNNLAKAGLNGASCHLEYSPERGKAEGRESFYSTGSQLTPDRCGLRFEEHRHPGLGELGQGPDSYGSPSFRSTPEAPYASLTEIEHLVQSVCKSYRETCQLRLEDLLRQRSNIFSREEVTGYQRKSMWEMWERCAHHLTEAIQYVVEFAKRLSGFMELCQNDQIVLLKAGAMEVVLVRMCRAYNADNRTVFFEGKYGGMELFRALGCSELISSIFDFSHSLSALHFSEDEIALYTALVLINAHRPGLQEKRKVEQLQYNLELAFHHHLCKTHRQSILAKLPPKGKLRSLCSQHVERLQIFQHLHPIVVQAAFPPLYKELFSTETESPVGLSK
Assay: qHTS assay for small molecule antagonists of the retinoid-related orphan receptor gamma (ROR-gamma) signaling pathway (AID 651802); further: potency means the concentration at half of the fitted maximal effect; nearly all actives have a fitted effect of over 60% in size
Conditions: ROR-gamma antagonist cell reporter assay; series mostly up to 92.2 µM
How it was run: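 Luciferase read-out: ONE-Glo luminescence after 30 min at room temperature, following 16hr doxycycline induction at 37C, 5% CO2 of CHO cells with TET-inducible ROR and RORE-LUC reporter; decreased luminescence = reduced reporter activity.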

| SMILES | Potency |
| --- | --- |
| ClC1=C(Cl)C2(Cl)C3C(Cl)C(Cl)CC3C1(Cl)C2(Cl)Cl (configuration not stated) | 37.6 µM (active) |
| O=[N+]([O-])C(Br)Br | 18.8 µM (active) |
| [Cd+2].[Cl-].[Cl-] | 3.35 µM (active) |

Tested on: not listed separately
Assay: qHTS assay for small molecule antagonists of the retinoid-related orphan receptor gamma (ROR-gamma) signaling pathway - cell viability counter screen (AID 720652; active means well fitted curve in the direction sought with a large enough effect in the repeat runs; an effect the other way counts as inactive or inconclusive;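 further: potency means the concentration at half of the fitted maximal effect; compound exposure lasted 16 hr before ATP read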)
Conditions: RORgamma reporter cell line viability counter screen; series mostly up to 92.2 µM
How it was run: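 CHO RORE-LUC/TET-ROR line, 1,000 cells/well, 37 C 5% CO2 5 hr; cpd or DMSO + doxycycline induction, 16 hr. CellTiter-Glo, 30 min RT, luminescence = ATP content.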

| SMILES | Potency |
| --- | --- |
| ClC1=C(Cl)C2(Cl)C3C(Cl)C(Cl)CC3C1(Cl)C2(Cl)Cl (configuration not stated) | 66.8 µM (active) |
| O=[N+]([O-])C(Br)Br | 18.8 µM (active) |
| [Cd+2].[Cl-].[Cl-] | 21.1 µM (active) |

Tested on: not listed separately
Assay: qHTS assay for cell viability of the p53RE-bla HCT-116 cell line (AID 743292); further: nearly all actives have a fitted effect of over 55% in size; further: potency means the concentration at half of the fitted maximal effect
Conditions: p53RE-bla HCT-116 viability, ATP luminescence, 16 h; series mostly up to 95 µM
How it was run: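 In this qHTS counter-screen, metabolically competent p53RE-bla HCT-116 cells were counted via their ATP content. Compounds were applied for 16 h at 37 C and luciferase-coupled luminescence was measured.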

| SMILES | Potency |
| --- | --- |
| ClC1=C(Cl)C2(Cl)C3C(Cl)C(Cl)CC3C1(Cl)C2(Cl)Cl (configuration not stated) | 50.1 µM (active) |
| O=[N+]([O-])C(Br)Br | inactive |
| [Cd+2].[Cl-].[Cl-] | inactive |
